Data reported in PubChem BioAssay (NCATS).
Inconclusive results are not listed. Active and inactive are the calls of the source. Unless noted, calls come from the whole dose curve; as a rule, active = well fitted curve in the direction sought with a large enough effect; inconclusive = small, poorly fitted or top-dose-only effect, or another doubt; inactive = no such curve, though single readings can be large; an effect the other way counts as inactive or inconclusive.

Experiments:
[1] = Cytometric Cell-Based qHTS for Inhibitors of the mTORC1 Signaling Pathway in MEF (Tsc2-/-, p53-/-) Cells (AID 2660);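 note: Tsc2 and p53 null MEFs carrying empty vector with compound for 24 h; percent of cells above a phospho-rpS6 to PI ratio cutoff in each well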
Outline: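 Percent of cells positive for normalized phospho-S6 staining is reported, with the cutoff set from rapamycin (7.5 nM) versus DMSO wells. Tsc2-/-, p53-/- MEFs received compound for 24 hrs.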

[2] = High Content Imaging Cell-Based qHTS for Inhibitors of the mTORC1 Signaling Pathway in MEF (Tsc2-/-, p53-/-) Cells (AID 2666); settings: at 38.3 µM (top of the series);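 note: percent of cells scored positive for phospho-rpS6 Ser235/236 immunostaining by imaging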
Outline: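 Inhibition of rpS6 phosphorylation is measured by immunofluorescence imaging in empty-vector Tsc2-/-, p53-/- mouse embryonic fibroblasts after 24 hrs compound exposure at 37 degree Celsius. Results are reported as % positive cells per well.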

[3] = High Content Imaging Cell-Based qHTS for Inhibitors of the mTORC1 Signaling Pathway in MEF Cells (AID 2667);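 note: Tsc2-/- p53-/- MEFs stably re-expressing wild-type Tsc2 exposed 24 h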
Outline: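 Fixed-cell imaging of phospho-S6 (Ser235/236, Alexa-488) after 24 hrs of compound treatment at 37 degree Celsius. Signal was normalized to Hoechst, and thresholds from the highest and lowest wells split cells into % active versus % non-active.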

[4] = Cytometry Cell-Based qHTS for Inhibitors of the mTORC1 Signaling Pathway in MEF cells (AID 2668);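 note: Tsc2-/- p53-/- mouse embryonic fibroblasts stably re-expressing wild-type Tsc2; percent cells positive for phospho-rpS6 Ser235/236 relative to propidium iodide stain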
Outline: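 Phospho-rpS6 (Ser235/236) immunofluorescence over PI signal, scored as % positive cells using thresholds from 7.5 nM rapamycin and DMSO wells, after 24 h compound exposure of WT-Tsc2-rescued Tsc2-/-, p53-/- MEFs. PI cell count recorded for viability.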

[5] = biological target: DNA polymerase III PolC-type (Bacillus subtilis (strain 168)) (UniProt P13267); assay: qHTS Validation Assay for the Inhibitors of DNA Replication in Gram-Positive Bacteria (AID 485295);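 note: reconstituted holoenzyme with PolC plus beta clamp SSB and primase; PicoGreen fluorescence of double-stranded DNA made on primed circular M13 template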
Outline: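 Double-stranded DNA product detected by PicoGreen fluorescence after EDTA quench. Compound incubated with B. subtilis holoenzyme (PolC, beta subunit, SSB, primase) before substrate addition; primed replication of M13Gori with dNTPs and NTPs at room temperature; DMSO defines 0% inhibition.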

[6] = biological target: Tumor susceptibility gene 101 protein (Homo sapiens) (UniProt Q99816); assay: qHTS Validation Assay for Iinhibitors of HIV-1 Budding by Blocking the Interaction of PTAP/TSG101 (AID 485342; calls by dose curve)
Outline: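 Fluorescence polarization of 50 nM FITC-PTAP peptide bound to 10 uM Tsg101 binding domain was read after 20 min room-temperature incubation with compounds, in 10 mM HEPES pH 7.5, 0.15 M NaCl, 0.01% Tween 20.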

[7] = biological target: Beta-2 adrenergic receptor (Homo sapiens) (UniProt P07550); assay: qHTS validation assay of beta-arrestin-biased ligands of beta2-adrenergic receptor (AID 485366)
Outline: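 Screening used a titration range of up to 46 microM in a beta-arrestin recruitment Tango luciferase assay. Cells in 1% FBS medium were treated 18 hr at 37 degrees C, and luminescence was normalized to %Activity.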

[8] = biological target: Thioredoxin reductase 1, cytoplasmic (Rattus norvegicus) (UniProt O89049); assay: qHTS Assay for Substrates of Mammalian Selenoprotein Thioredoxin Reductase 1 (TrxR1) (AID 488772);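 note: a drop in NADPH fluorescence below the no-compound background marks a TrxR1 substrate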
Outline: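 In this dual-purpose format, potential substrates are identified from the first fluorescence read after selenite addition, not from the 8-minute delta. Rat enzyme is preincubated with NADPH and then with compound at ~22 deg C.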

[9] = biological target: Thioredoxin reductase 1, cytoplasmic (Rattus norvegicus) (UniProt O89049); assay: qHTS Assay for Inhibitors of Mammalian Selenoprotein Thioredoxin Reductase 1 (TrxR1) (AID 488773); settings: Potency: inhibition;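 note: drop in NADPH fluorescence over an 8 min run after selenite addition; nearly all actives have a fitted effect of over 40% in size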
Outline: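 Inhibition is scored from the loss of NADPH fluorescence between first and last reads of an 8-min kinetic run. Selenite (400 uM) was the substrate, added after 15 min compound preincubation at room temperature.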

[10] = biological target: M-phase phosphoprotein 8 (Homo sapiens) (UniProt Q99549); assay: qHTS Validation Assay for Inhibitors for MPP8 Chromodomain Interactions with Methylated Histone Tails (AID 488949);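 note: AlphaScreen signal from MPP8 chromodomain bound to biotinylated H3K9me3 peptide; top concentration of the series differs between compounds; nearly all actives have a fitted effect of over 55% in size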
Outline: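 AlphaScreen proximity signal from streptavidin donor and Ni-chelate acceptor beads (10 ug/mL each) reported binding of MPP8 to trimethyl-K9 H3(1-18) peptide, both at 50 nM. The complex formed 30 min before a 30 min compound exposure at room temperature, in PBS pH 7.4.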

[11] = biological target: Chromobox protein homolog 1 (Homo sapiens) (UniProt P83916); assay: qHTS Validation Assay for Inhibitors of HP1-beta Chromodomain Interactions with Methylated Histone Tails (AID 488953);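 note: loss of AlphaScreen luminescence from HP1-beta binding biotinylated H3K9me3 peptide; nearly all actives have a fitted effect of over 50% in size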
Outline: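 AlphaScreen proximity readout: streptavidin donor and Ni-chelate acceptor beads, 10 ug/mL final, 30 min dark, RT. Complex of 50 nM HP1-beta and 50 nM b-H3(1-18)K9me3 formed 30 min, then compound-treated 30 min; PBS pH 7.4/0.01% Tween-20.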

[12] = biological target: Methanococcus maripaludis chaperonin (MmCpn) (UniProt Q6LX38); assay: High-Throughput Screening for Modulators of Cytosolic Chaperonin Activity: MmCpn Primary Screen (AID 488978);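 note: 50 nM MmCpn enzyme hydrolysing 30 µM ATP at 37 °C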
Outline: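 ATPase activity of 50 nM MmCpn was assayed with 30 uM ATP, 10 minutes at 37C, after a 5 min compound preincubation at room temperature. ADP production was read as HTRF emission at 590 and 665 nm.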

[13] = biological target: D(1A) dopamine receptor (Homo sapiens) (UniProt P21728); assay: HTS Assay for Allosteric Agonists of the Human D1 Dopamine Receptor: Primary Screen for Agonists (AID 488981)
Outline: (§1)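 Tetracycline-induced HEK293 T-REx cells force-coupled to calcium signalling were incubated overnight at 30 C and dye-loaded at room temperature. Calcium flux over 180 s after compound addition flagged agonists; a further 180 s read after EC20 dopamine flagged potentiators.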

[14] = biological target: D(1A) dopamine receptor (Homo sapiens) (UniProt P21728); assay: HTS Assay for Allosteric Agonists of the Human D1 Dopamine Receptor: Primary Screen for Potentiators (AID 488982)
Outline: as §1

[15] = biological target: D(1A) dopamine receptor (Homo sapiens) (UniProt P21728); assay: HTS Assay for Allosteric Agonists of the Human D1 Dopamine Receptor: Primary Screen for Antagonists (AID 488983);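 note: calcium flux response to an EC80 dopamine challenge measured with no-wash dye; nearly all actives have a fitted effect of over 65% in size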
Outline: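 Calcium flux readout, no-wash dye, inducible HEK293 T-REx D1 line (force-coupled). Compound added after 10 s baseline, 180 s kinetic read; then dopamine at EC80, further 180 s read.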

[16] = Validation screen for small molecules that induce genotoxicity in human embryonic kidney (HEK293T) cells expressing luciferase-tagged ELG1 (AID 493106)
Outline: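 qHTS format; 2,000 HEK293T ELG1-luc cells/well; 23 nL compound via pin tool; 16 hr, 37 °C/5% CO2; ONE-Glo, 30 min RT; luminescence read.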

[17] = biological target: ATPase family AAA domain-containing protein 5 (Homo sapiens) (UniProt Q96QE3); assay: Validation screen for small molecules that inhibit ELG1-dependent DNA repair in human embryonic kidney (HEK293T) cells expressing luciferase-tagged ELG1 (AID 493107);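 note: cells co-treated with the DNA-damaging agent 5-fluorouridine alongside compound; inhibitors lower the ELG1-luciferase luminescence signal; nearly all actives have a fitted effect of over 70% in size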
Outline: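 ELG1-luciferase HEK293T reporter; 5-fluorouridine + compound/DMSO, 16 hr, 37 °C, 5% CO2; ONE-Glo 30 min RT; luminescence read, qHTS format.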

[18] = Nrf2 qHTS screen for inhibitors: Validation (AID 493153; active = well fitted inhibition curve with a large enough effect in the main read-out, with a control signal flat, not every such curve was filed as active); settings: viability change: measured here: cytotoxicity max response
Outline: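 Concentration-response test in A549 ARE_Fluc reporter cells (5% FBS OPTI-MEM), compound exposure 18-24 h at 37°C, 5% CO2. Cell viability measured first by CellTiter-Fluor fluorescence; ARE-driven luciferase luminescence then measured as Nrf2 activity.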

[19] = qHTS for Inhibitors of Cell Surface uPA Generation: Validation Assay (AID 493164);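 note: RAW 264.7 macrophage cells exposed to compound for 18 h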
Outline: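 Compounds are titrated over seven points (2.45 nM–38.3 uM final) onto pre-plated RAW 264.7 cells and incubated for 18 h. Retained intracellular ATP, measured with ATP-Lite, indicates blocked lethal factor entry.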

[20] = biological target: Peptidyl-prolyl cis-trans isomerase NIMA-interacting 1 (Homo sapiens) (UniProt Q13526); assay: qHTS Validation Assay to Find Inhibitors of Pin1 (AID 504536; active = well fitted inhibition curve with a large enough effect in the polarisation, with a control signal flat, not every such curve was filed as active; the % refers to the polarisation)
Outline: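 Fluorescence polarization competition: compounds (titration) displace HiFluor-488-labeled Pin1-1b peptide from Pin1 (0.3 uM final) in pH 7.5 HEPES buffer with DTT, 10 min at room temperature; %Activity normalized to no-enzyme wells, curves fitted.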

[21] = biological target: Phosphoglycerate kinase, glycosomal (Trypanosoma brucei brucei) (UniProt P07378); assay: qHTS Validation Assay to Find Inhibitors of Phosphoglycerate Kinase (AID 504547)
Outline: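 In TEA buffer (100mM, pH 7.6) containing 5mM MgCl2 and 0.01% Tween-20, the GAPDH-coupled PGK reaction proceeded for 60 minutes at room temperature before a single luminescence reading using Kinase-Glo Plus.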

[22] = biological target: phosphoglycerate mutase (Leishmania major) (UniProt Q4Q090); assay: qHTS Validation Assay to Find Inhibitors of Phosphoglycerate Mutase (AID 504548);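 note: end-point luminescence from Kinase-GloPlus after the PGAM reaction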
Outline: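 Inhibition of L. major PGAM was assessed by Kinase-GloPlus luminescence following a 45-minute room-temperature reaction with enzyme at 1.25nM final.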

[23] = biological target: Ubiquitin carboxyl-terminal hydrolase 1 (Homo sapiens) (UniProt O94782); assay: Inhibitors of USP1/UAF1: Pilot qHTS (AID 504865);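 note: rhodamine fluorescence freed from ubiquitin-rhodamine substrate followed over time; top concentration of the series differs between compounds; nearly all actives have a fitted effect of over 35% in size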
Outline: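 Deubiquitinase activity followed as kinetic rhodamine fluorescence release from 150 nM Ub-Rho. 1 nM USP1/UAF1 with compound, after 15 min room-temperature preincubation, in HEPES pH 7.8 buffer containing TCEP, EDTA, BSA and Tween-20.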

[24] = qHTS for Inhibitors of ATXN expression: Validation (AID 588378); note: nearly all actives have a fitted effect of over 75% in size
Outline: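 Luciferase luminescence (Bright-Glo) from an ATXN2-FFLuc HEK293 line after 24 h compound exposure at 37 °C, preceded by a CellTiter-Fluor fluorescence viability read. Serial dilutions of a reference ATXN2 inhibitor and a luciferase inhibitor served as controls.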

[25] = biological target: Glutaminase kidney isoform, mitochondrial (Homo sapiens) (UniProt O94925); assay: qHTS for Inhibitors of Glutaminase (GLS): LOPAC Validation (AID 624146);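 note: glutamate product detected by oxidase and peroxidase coupled Amplex red fluorescence gain; nearly all actives have a fitted effect of over 60% in size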
Outline: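 Read-out is an Amplex red fluorescence increase coupled through glutamate oxidase and HRP, measured before and after 30 min room-temperature incubation. hKGA is in 45 mM KH2PO4 (pH 8.2) with 0.02% Tween-20; glutamine added as 1mM solution.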

[26] = biological target: Glucagon-like peptide 1 receptor (Homo sapiens) (UniProt P43220); assay: qHTS of GLP-1 Receptor Agonists: LOPAC Validation (AID 624148);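 note: higher luminescence signal means agonism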
Outline: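 HEK293 cells stably co-expressing a cAMP-responsive luciferase reporter and a hypersensitive GLP-1R were plated 12 h at 37 °C and exposed to compounds for 4-6 hr at 37 °C, 5% CO2. Luminescence was read 12 min after adding detection reagent.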

Sequence of D(1A) dopamine receptor (Homo sapiens) (P21728 whole entry, looked up): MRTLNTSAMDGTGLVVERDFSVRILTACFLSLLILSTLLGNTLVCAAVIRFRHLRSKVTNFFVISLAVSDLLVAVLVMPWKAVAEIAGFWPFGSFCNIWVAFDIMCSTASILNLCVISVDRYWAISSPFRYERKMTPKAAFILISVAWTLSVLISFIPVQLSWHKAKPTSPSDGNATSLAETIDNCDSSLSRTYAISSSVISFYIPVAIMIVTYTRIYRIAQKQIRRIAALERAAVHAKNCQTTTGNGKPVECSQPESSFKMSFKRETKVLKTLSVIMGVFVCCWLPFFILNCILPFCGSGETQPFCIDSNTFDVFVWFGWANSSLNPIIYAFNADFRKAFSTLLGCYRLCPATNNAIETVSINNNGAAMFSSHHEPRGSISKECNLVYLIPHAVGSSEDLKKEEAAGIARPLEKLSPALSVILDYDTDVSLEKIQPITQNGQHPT
Sequence of Thioredoxin reductase 1, cytoplasmic (Rattus norvegicus) (O89049 whole entry, looked up): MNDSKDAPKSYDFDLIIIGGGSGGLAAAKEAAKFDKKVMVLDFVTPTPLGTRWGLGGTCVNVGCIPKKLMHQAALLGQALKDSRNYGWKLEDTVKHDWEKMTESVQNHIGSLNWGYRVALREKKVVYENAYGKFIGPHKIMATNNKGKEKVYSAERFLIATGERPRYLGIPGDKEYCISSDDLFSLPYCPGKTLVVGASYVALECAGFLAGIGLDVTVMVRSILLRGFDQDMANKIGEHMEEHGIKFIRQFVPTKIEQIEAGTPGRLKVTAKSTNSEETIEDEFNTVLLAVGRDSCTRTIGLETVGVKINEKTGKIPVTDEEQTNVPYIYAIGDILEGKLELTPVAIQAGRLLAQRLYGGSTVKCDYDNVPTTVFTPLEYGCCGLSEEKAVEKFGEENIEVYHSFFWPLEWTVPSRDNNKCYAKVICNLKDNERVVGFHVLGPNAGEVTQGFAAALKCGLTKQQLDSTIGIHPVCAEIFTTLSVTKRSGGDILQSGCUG
Sequence of Tumor susceptibility gene 101 protein (Homo sapiens) (Q99816 whole entry, looked up, the tested form may be a part): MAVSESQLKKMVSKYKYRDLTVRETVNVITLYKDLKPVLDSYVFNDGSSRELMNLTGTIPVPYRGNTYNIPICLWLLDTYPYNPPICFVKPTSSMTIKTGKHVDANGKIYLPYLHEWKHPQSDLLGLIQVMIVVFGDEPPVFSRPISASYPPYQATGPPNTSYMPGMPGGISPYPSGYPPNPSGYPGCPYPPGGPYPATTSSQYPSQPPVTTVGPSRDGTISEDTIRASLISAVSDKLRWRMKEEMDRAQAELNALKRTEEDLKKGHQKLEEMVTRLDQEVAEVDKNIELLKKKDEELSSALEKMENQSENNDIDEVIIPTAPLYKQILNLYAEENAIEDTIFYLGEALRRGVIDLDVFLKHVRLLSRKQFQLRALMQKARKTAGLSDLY
Sequence of ATPase family AAA domain-containing protein 5 (Homo sapiens) (Q96QE3 whole entry, looked up, the tested form may be a part): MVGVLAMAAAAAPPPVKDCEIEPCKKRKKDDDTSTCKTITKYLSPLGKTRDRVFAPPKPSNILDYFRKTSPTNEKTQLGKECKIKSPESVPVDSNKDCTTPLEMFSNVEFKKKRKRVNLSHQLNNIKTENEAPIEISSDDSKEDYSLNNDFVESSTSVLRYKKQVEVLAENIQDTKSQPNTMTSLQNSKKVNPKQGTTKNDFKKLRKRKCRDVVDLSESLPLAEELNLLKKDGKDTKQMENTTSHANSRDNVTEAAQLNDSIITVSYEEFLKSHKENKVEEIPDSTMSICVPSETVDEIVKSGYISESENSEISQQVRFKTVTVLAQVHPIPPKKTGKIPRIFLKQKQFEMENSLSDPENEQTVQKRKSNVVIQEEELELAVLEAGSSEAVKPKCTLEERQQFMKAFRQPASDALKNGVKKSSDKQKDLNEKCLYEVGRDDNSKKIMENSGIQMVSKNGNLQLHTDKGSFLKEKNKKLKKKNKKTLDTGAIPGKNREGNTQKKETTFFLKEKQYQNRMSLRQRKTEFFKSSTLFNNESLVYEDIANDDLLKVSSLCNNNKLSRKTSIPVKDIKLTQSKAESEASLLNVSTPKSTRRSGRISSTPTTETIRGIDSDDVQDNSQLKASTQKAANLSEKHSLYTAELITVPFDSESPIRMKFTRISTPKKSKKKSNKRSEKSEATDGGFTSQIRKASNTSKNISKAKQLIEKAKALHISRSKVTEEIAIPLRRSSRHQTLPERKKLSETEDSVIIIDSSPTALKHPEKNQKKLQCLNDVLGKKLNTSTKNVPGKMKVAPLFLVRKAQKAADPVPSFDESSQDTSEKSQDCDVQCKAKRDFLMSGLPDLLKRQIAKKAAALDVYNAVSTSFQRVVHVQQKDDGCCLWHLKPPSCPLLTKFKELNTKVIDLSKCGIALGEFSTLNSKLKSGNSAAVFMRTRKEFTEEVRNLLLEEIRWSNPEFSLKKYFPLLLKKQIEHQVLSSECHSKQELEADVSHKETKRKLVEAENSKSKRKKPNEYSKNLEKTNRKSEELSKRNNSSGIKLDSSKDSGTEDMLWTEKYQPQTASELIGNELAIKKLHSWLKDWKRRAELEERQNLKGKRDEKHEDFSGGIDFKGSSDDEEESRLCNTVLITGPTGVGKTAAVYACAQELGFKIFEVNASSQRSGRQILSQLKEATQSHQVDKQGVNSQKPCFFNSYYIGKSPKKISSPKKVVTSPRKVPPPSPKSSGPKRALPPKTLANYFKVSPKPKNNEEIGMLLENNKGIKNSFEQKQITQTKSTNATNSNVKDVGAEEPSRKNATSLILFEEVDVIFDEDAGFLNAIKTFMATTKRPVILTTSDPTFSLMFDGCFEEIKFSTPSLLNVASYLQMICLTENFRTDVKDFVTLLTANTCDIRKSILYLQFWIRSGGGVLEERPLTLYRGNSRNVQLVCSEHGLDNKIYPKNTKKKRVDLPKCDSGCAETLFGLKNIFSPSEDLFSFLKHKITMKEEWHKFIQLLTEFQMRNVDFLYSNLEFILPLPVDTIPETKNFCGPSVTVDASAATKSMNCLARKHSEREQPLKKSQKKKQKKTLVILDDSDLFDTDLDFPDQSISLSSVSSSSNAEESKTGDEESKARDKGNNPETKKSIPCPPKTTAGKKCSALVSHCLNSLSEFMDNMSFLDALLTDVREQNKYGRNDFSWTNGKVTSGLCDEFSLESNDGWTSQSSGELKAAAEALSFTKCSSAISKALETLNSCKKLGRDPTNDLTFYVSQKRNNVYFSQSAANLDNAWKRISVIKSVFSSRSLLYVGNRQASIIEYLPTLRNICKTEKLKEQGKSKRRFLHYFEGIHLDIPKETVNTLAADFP
Sequence of Peptidyl-prolyl cis-trans isomerase NIMA-interacting 1 (Homo sapiens) (Q13526 whole entry, looked up): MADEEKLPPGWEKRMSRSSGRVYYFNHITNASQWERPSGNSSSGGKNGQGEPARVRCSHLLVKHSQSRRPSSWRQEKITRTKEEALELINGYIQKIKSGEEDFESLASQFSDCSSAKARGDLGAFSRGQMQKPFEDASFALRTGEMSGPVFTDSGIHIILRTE
Sequence of M-phase phosphoprotein 8 (Homo sapiens) (Q99549 whole entry, looked up): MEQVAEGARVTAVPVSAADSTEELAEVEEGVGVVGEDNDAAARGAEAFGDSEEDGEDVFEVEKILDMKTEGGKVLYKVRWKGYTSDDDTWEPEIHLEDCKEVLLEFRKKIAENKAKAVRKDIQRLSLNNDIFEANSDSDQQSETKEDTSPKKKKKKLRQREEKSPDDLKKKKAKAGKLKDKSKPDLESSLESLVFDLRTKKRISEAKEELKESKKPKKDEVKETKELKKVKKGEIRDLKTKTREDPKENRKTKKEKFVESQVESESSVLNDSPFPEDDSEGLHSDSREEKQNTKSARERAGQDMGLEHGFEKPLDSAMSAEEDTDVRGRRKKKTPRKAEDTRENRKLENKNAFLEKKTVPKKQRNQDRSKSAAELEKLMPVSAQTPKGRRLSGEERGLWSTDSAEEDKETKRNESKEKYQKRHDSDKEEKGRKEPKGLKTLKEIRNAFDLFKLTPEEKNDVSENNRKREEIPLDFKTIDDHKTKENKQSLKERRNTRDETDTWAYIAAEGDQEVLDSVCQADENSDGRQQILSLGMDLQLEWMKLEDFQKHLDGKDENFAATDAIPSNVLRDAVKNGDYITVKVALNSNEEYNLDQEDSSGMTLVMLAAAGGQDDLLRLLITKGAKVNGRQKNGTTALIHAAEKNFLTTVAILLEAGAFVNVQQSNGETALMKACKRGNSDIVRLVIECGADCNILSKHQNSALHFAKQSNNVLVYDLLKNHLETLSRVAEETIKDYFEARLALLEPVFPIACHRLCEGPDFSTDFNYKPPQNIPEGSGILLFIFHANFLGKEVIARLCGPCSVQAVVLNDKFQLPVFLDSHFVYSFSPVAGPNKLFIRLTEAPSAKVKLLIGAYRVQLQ
Sequence of Ubiquitin carboxyl-terminal hydrolase 1 (Homo sapiens) (O94782 whole entry, looked up): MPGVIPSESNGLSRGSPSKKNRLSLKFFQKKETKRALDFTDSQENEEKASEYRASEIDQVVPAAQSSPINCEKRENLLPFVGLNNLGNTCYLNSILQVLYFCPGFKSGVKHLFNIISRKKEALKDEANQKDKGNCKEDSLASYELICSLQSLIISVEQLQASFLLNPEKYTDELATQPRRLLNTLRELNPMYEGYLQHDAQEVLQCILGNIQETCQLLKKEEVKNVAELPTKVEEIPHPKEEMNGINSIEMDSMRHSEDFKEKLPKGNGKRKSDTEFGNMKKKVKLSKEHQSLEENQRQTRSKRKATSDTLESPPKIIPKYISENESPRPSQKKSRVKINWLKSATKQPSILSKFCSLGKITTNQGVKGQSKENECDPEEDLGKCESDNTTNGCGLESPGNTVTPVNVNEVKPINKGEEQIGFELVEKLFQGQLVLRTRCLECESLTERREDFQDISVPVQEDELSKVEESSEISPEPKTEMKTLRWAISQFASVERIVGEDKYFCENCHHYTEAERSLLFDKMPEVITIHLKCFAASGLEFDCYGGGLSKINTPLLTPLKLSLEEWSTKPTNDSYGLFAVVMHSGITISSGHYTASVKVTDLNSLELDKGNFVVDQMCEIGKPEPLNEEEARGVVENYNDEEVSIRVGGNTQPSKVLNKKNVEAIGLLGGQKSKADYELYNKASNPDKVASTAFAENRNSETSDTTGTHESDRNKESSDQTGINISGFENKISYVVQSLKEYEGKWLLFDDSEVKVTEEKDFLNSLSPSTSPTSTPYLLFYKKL

CN1C2CCCC1CC(NC(=O)c1nn(C)c3ccccc13)C2 (configuration not stated)
inactive: outcome [1] | outcome [2] | Potency [3] | Potency [4] | Potency [5] | outcome [6] | outcome [7] | outcome [8] | Potency [9] | Potency [10] | Potency [11] | outcome [12] | outcome [13] | outcome [14] | outcome [15] | Potency [16] | Potency [17] | outcome [18] | outcome [19] | Potency [20] | Potency [21] | outcome [22] | Potency [23] | Potency [24] | Potency [25] | outcome [26]
0.0672%: viability change [18]
